From the supplement of paper PMC8728848
The full list was thinned out, with the strongest signals kept by preference.

Assays:
Test in all cases: glycan array binding signal (z-score within array); higher = stronger binding
Conditions in all cases: glycan notation: IUPAC condensed, linker removed
[1] = molecular target: Man(a1-2)Man(a1-6)[Man(a1-3)]Man(a1-6)[Man(a1-2)Man(a1-2)Man(a1-3)]Man
Procedure, shortened: (§1)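 The binding signal is a Z-score computed within each array. Data were drawn from 3228 arrays in the Consortium for Functional Glycomics database, restricted to those with a known protein sequence. Scores were averaged over arrays of the same protein sequence at different concentrations or buffers, and over linkers, and negative values can be taken as non-binding.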

[2] = molecular target: Man(a1-3)[Man(a1-6)]Man(a1-6)[Man(a1-3)]Man(b1-4)GlcNAc(b1-4)GlcNAc
Procedure, shortened: as §1

[3] = molecular target: Man(a1-3)[Man(a1-6)]Man(b1-4)GlcNAc(b1-4)[Fuc(a1-6)]GlcNAc
Procedure, shortened: as §1

[4] = molecular target: Neu5Ac(a2-3)Gal(b1-3)GlcNAc(b1-2)Man(a1-3)[GlcNAc(b1-4)][Neu5Ac(a2-3)Gal(b1-3)GlcNAc(b1-2)Man(a1-6)]Man(b1-4)GlcNAc(b1-4)GlcNAc
Procedure, shortened: as §1

[5] = molecular target: Neu5Ac(a2-3)Gal(b1-3)[Fuc(a1-4)]GlcNAc(b1-3)Gal(b1-3)[Fuc(a1-4)]GlcNAc
Procedure, shortened: as §1

[6] = molecular target: Neu5Ac(a2-3)Gal(b1-3)[Neu5Ac(a2-6)]GalNAc
Procedure, shortened: as §1

[7] = molecular target: Neu5Ac(a2-3)Gal(b1-4)GlcNAc(b1-3)Gal(b1-4)[Fuc(a1-3)]GlcNAc
Procedure, shortened: as §1

[8] = molecular target: Neu5Ac(a2-3)Gal(b1-4)[Fuc(a1-3)]GlcNAc6S
Procedure, shortened: as §1

[9] = molecular target: Neu5Ac(a2-6)Gal(b1-4)GlcNAc(b1-3)GalNAc
Procedure, shortened: as §1

[10] = molecular target: Neu5Ac(a2-6)GlcNAc(b1-4)GlcNAc
Procedure, shortened: as §1

[11] = molecular target: Neu5Gc(a2-3)Gal(b1-4)GlcNAc
Procedure, shortened: as §1

[12] = molecular target: Fuc(a1-2)Gal(b1-3)GalNAc(a1-3)[Fuc(a1-2)]Gal(b1-4)Glc
Procedure, shortened: as §1

[13] = molecular target: Fuc(a1-2)Gal(b1-3)GalNAc(b1-4)[Neu5Ac(a2-3)]Gal(b1-4)Glc
Procedure, shortened: as §1

Fuc(a1-2)Gal(b1-3)GlcNAc = molecular target: Fuc(a1-2)Gal(b1-3)GlcNAc
Procedure, shortened: as §1

[14] = molecular target: Fuc(a1-2)Gal(b1-3)GlcNAc(b1-3)GalNAc
Procedure, shortened: as §1

[15] = molecular target: Fuc(a1-2)Gal(b1-4)GlcNAc(b1-2)[Fuc(a1-2)Gal(b1-4)GlcNAc(b1-4)]Man(a1-3)[Fuc(a1-2)Gal(b1-4)GlcNAc(b1-2)Man(a1-6)]Man(b1-4)GlcNAc(b1-4)GlcNAc
Procedure, shortened: as §1

[16] = molecular target: Fuc(a1-2)Gal(b1-4)GlcNAc6S
Procedure, shortened: as §1

[17] = molecular target: Fuc(a1-2)Gal(b1-4)[Fuc(a1-3)]GlcNAc(b1-2)[Fuc(a1-2)Gal(b1-4)[Fuc(a1-3)]GlcNAc(b1-4)]Man(a1-3)[Fuc(a1-2)Gal(b1-4)[Fuc(a1-3)]GlcNAc(b1-2)Man(a1-6)]Man(b1-4)GlcNAc(b1-4)GlcNAc
Procedure, shortened: as §1

[18] = molecular target: Fuc(a1-2)[Gal(a1-3)]Gal(b1-4)GlcNAc(b1-2)Man(a1-3)[Fuc(a1-2)[Gal(a1-3)]Gal(b1-4)GlcNAc(b1-2)Man(a1-6)]Man(b1-4)GlcNAc(b1-4)GlcNAc
Procedure, shortened: as §1

[19] = molecular target: Fuc(a1-2)[GalNAc(a1-3)]Gal(b1-3)GalNAc(a1-3)[Fuc(a1-2)]Gal(b1-4)GlcNAc
Procedure, shortened: as §1

[20] = molecular target: Fuc(a1-2)[GalNAc(b1-3)]Gal
Procedure, shortened: as §1

[21] = molecular target: Fuc(a1-3)[Gal(b1-4)]GlcNAc(b1-3)GalNAc
Procedure, shortened: as §1

[22] = molecular target: Fuc(a1-3)[Gal(b1-4)]GlcNAc(b1-4)Gal(b1-4)[Fuc(a1-3)]GlcNAc(b1-4)Gal(b1-4)[Fuc(a1-3)]GlcNAc
Procedure, shortened: as §1

[23] = molecular target: Fuc(a1-3)[Gal(b1-4)]GlcNAc(b1-6)[Gal(b1-3)GlcNAc(b1-3)]Gal(b1-4)Glc
Procedure, shortened: as §1

Fuc(b1-3)GlcNAc = molecular target: Fuc(b1-3)GlcNAc
Procedure, shortened: as §1

[24] = molecular target: Gal(a1-3)Fuc(a1-2)Gal(b1-4)GlcNAc(b1-3)[Gal(a1-3)Fuc(a1-2)Gal(b1-4)GlcNAc(b1-6)]GalNAc
Procedure, shortened: as §1

Gal(b1-3)Gal = molecular target: Gal(b1-3)Gal
Procedure, shortened: as §1

[25] = molecular target: Gal(b1-3)[Fuc(a1-4)]GlcNAc(b1-3)Gal(b1-4)GlcNAc
Procedure, shortened: as §1

[26] = molecular target: Gal(b1-4)GalNAc(a1-3)[Fuc(a1-2)]Gal(b1-4)GlcNAc
Procedure, shortened: as §1

[27] = molecular target: Gal(b1-4)GlcNAc(b1-2)Man(a1-3)[Man(a1-6)]Man(b1-4)GlcNAc(b1-4)GlcNAc
Procedure, shortened: as §1

[28] = molecular target: Gal(b1-4)GlcNAc(b1-3)Gal(b1-4)GlcNAc(b1-3)Gal(b1-4)GlcNAc
Procedure, shortened: as §1

[29] = molecular target: Gal(b1-4)GlcNAc(b1-3)Gal(b1-4)[Fuc(a1-3)GlcNAc(b1-6)]Gal(b1-4)Glc
Procedure, shortened: as §1

[30] = molecular target: Gal(b1-4)GlcNAc(b1-6)GalNAc
Procedure, shortened: as §1

Gal4S6S(b1-4)GlcNAc = molecular target: Gal4S6S(b1-4)GlcNAc
Procedure, shortened: as §1

GalNAc(b1-3)Gal = molecular target: GalNAc(b1-3)Gal
Procedure, shortened: as §1

[31] = molecular target: GlcNAc(b1-3)Gal(b1-4)GlcNAc
Procedure, shortened: as §1

GlcNAc(b1-3)Man = molecular target: GlcNAc(b1-3)Man
Procedure, shortened: as §1

Kdn(a2-3)Gal(b1-3)GlcNAc = molecular target: Kdn(a2-3)Gal(b1-3)GlcNAc
Procedure, shortened: as §1

[32] = molecular target: Man(a1-2)Man(a1-2)Man(a1-6)[Man(a1-3)]Man
Procedure, shortened: as §1

[33] = molecular target: Man(a1-2)Man(a1-3)[Man(a1-2)Man(a1-6)]Man(a1-6)[Man(a1-2)Man(a1-2)Man(a1-3)]Man
Procedure, shortened: as §1

[34] = molecular target: Man(a1-2)Man(a1-6)[Man(a1-3)]Man(a1-6)[Man(a1-2)Man(a1-2)Man(a1-3)]Man(b1-4)GlcNAc(b1-4)GlcNAc
Procedure, shortened: as §1

Man(a1-3)[Man(a1-6)]Man = molecular target: Man(a1-3)[Man(a1-6)]Man
Procedure, shortened: as §1

[35] = molecular target: Man(a1-3)[Man(a1-6)]Man(a1-6)[Man(a1-2)Man(a1-3)]Man(b1-4)GlcNAc(b1-4)GlcNAc
Procedure, shortened: as §1

[36] = molecular target: Man(a1-3)[Man(a1-6)]Man(a1-6)[Man(a1-3)]Man
Procedure, shortened: as §1

[37] = molecular target: Neu5Ac(a2-3)Gal(b1-3)GalNAc(b1-4)[Neu5Ac(a2-8)Neu5Ac(a2-3)]Gal(b1-4)Glc
Procedure, shortened: as §1

Neu5Ac(a2-3)Gal(b1-4)Glc = molecular target: Neu5Ac(a2-3)Gal(b1-4)Glc
Procedure, shortened: as §1

[38] = molecular target: Neu5Ac(b2-6)Gal(b1-4)GlcNAc
Procedure, shortened: as §1

[39] = molecular target: Neu5Gc(a2-3)Gal(b1-4)[Fuc(a1-3)]GlcNAc
Procedure, shortened: as §1

B1: StcE (Escherichia coli), O82882.2 (protein)
chain: ADNNSAIYFNTSQPINDLQGSLAAEVKFAQSQILPAHPKEGDSQPHLTSLRKSLLLVRPVKADDKTPVQVEARDDNNKILGTLTLYPPSSLPDTIYHLDGVPEGGIDFTPHNGTKKIINTVAEVNKLSDASGSSIHSHLTNNALVEIHTANGRWVRDIYLPQGPDLEGKMVRFVSSAGYSSTVFYGDRKVTLSVGNTLLFKYVNGQWFRSGELENNRITYAQHIWSAELPAHWIVPGLNLVIKQGNLSGRLNDIKIGAPGELLLHTIDIGMLTTPRDRFDFAKDKEAHREYFQTIPVSRMIVNNYAPLHLKEVMLPTGELLTDMDPGNGGWHSGTMRQRIGKELVSHGIDNANYGLNSTAGLGENSHPYVVAQLAAHNSRGNYANGIQVHGGSGGGGIVTLDSTLGNEFSHEVGHNYGLGHYVDGFKGSVHRSAENNNSTWGWDGDKKRFIPNFYPSQTNEKSCLNNQCQEPFDGHKFGFDAMAGGSPFSAANRFTMYTPNSSAIIQRFFENKAVFDSRSSTGFSKWNADTQEMEPYEHTIDRAEQITASVNELSESKMAELMAEYAVVKVHMWNGNWTRNIYIPTASADNRGSILTINHEAGYNSYLFINGDEKVVSQGYKKSFVSDGQFWKERDVVDTREARKPEQFGVPVTTLVGYYDPEGTLSSYIYPAMYGAYGFTYSDDSQNLSDNDCQLQVDTKEGQLRFRLANHRANNTVMNKFHINVPTESQPTQATLVCNNKILDTKSLTPAPEGLTYTVNGQALPAKENEGCIVSVNSGKRYCLPVGQRSGYSLPDWIVGQEVYVDSGAKAKVLLSDWDNLSYNRIGEFVGNVNPADMKKVKAWNGQYLDFSKPRSMRVVYK
[1]
  glycan array binding signal (z-score): -0.148
[2]
  glycan array binding signal (z-score): -0.198
[3]
  glycan array binding signal (z-score): -0.049
[4]
  glycan array binding signal (z-score): -0.142
[5]
  glycan array binding signal (z-score): 4.08
[6]
  glycan array binding signal (z-score): 8.93
[7]
  glycan array binding signal (z-score): -0.162
[8]
  glycan array binding signal (z-score): 2.84
[9]
  glycan array binding signal (z-score): 2.78
[10]
  glycan array binding signal (z-score): -0.156
[11]
  glycan array binding signal (z-score): -0.113

B2: BC2L-D C-terminal domain (Burkholderia cenocepacia), Q39MQ9_BURS3 (protein)
chain: LVIVDAVTLLSAYPEASRDPAAPTVIDGRHLYVVSPGDAAQLGHNDSRLFTGLSPGDQLHLRETALALRAEVSVLFIRFALKDAGIVAPIELEVRDAATAVPDADDLLHPSCRPLKDHYWRSDVLAAGATTCTADFAVCDRDGTVSGYFRWETSIEIAGSQPDTKQPGFKPSSDRNGNFSLPPNTAFKAIFYANAADRQDLKLFIDDAPEPAATFVGNSEDGVRLFTLNSKGGKIRIEASANGRQSATDARLAPLSAGDTVWLGWLGAEDGADADYNDGIVILQWPIT
[12]
  glycan array binding signal (z-score): -0.158
[13]
  glycan array binding signal (z-score): 0.376
Fuc(a1-2)Gal(b1-3)GlcNAc
  glycan array binding signal (z-score): 0.536
[14]
  glycan array binding signal (z-score): -0.16
[15]
  glycan array binding signal (z-score): -0.137
[16]
  glycan array binding signal (z-score): 0.114
[17]
  glycan array binding signal (z-score): -0.147
[18]
  glycan array binding signal (z-score): -0.167
[19]
  glycan array binding signal (z-score): -0.169
[20]
  glycan array binding signal (z-score): -0.242
[21]
  glycan array binding signal (z-score): -0.164
[22]
  glycan array binding signal (z-score): 0.024
[23]
  glycan array binding signal (z-score): -0.165
Fuc(b1-3)GlcNAc
  glycan array binding signal (z-score): -0.241
[24]
  glycan array binding signal (z-score): -0.159
Gal(b1-3)Gal
  glycan array binding signal (z-score): -0.242
[25]
  glycan array binding signal (z-score): -0.137
[26]
  glycan array binding signal (z-score): -0.242
[27]
  glycan array binding signal (z-score): 0.676
[28]
  glycan array binding signal (z-score): -0.242
[29]
  glycan array binding signal (z-score): -0.165
[30]
  glycan array binding signal (z-score): -0.2
Gal4S6S(b1-4)GlcNAc
  glycan array binding signal (z-score): -0.243
GalNAc(b1-3)Gal
  glycan array binding signal (z-score): -0.243
[31]
  glycan array binding signal (z-score): -0.241
GlcNAc(b1-3)Man
  glycan array binding signal (z-score): -0.243
Kdn(a2-3)Gal(b1-3)GlcNAc
  glycan array binding signal (z-score): -0.242
[32]
  glycan array binding signal (z-score): 5.14
[33]
  glycan array binding signal (z-score): 4.23
[1]
  glycan array binding signal (z-score): 5.62
[34]
  glycan array binding signal (z-score): 6.24
Man(a1-3)[Man(a1-6)]Man
  glycan array binding signal (z-score): 4.31
[35]
  glycan array binding signal (z-score): 6.86
[36]
  glycan array binding signal (z-score): 5.02
[2]
  glycan array binding signal (z-score): 3.67
[37]
  glycan array binding signal (z-score): -0.154
Neu5Ac(a2-3)Gal(b1-4)Glc
  glycan array binding signal (z-score): -0.248
[8]
  glycan array binding signal (z-score): -0.244
[38]
  glycan array binding signal (z-score): -0.248
[39]
  glycan array binding signal (z-score): -0.236
